Assay outcomes from PubChem BioAssay.
Most compounds without a hit are left out; they make up all but 1.1% or so of the library.
MOR-DOR inv ag – inverse agonist of human OPRM1-OPRD1 heterodimerization | cell-based MOR-DOR heterodimer luminescence, inverse agonism | actives 0.21% (n = 340,000) | P35372+P41143 | inhibition, % at 9.3 µM; in the data active = inhibition above about 22%, passing the limit was not always enough;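 also: 0% = cells with DMSO and 100% = wells without cells with DMSO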
HTR5A inv ag – inverse agonist of human HTR5A in OPRM1-OPRD1 counter-screen | P47898 | HTR5A cell line, luminescence, inverse agonism | inhibition, % at 9.3 µM | actives 0.083% (n = 340,000) | AID 504634; in the data active = inhibition mostly above about 23%, no sharp cut-off; inactive = mostly below about 18%;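 also: 0% = cells with DMSO and 100% = no-cell wells with DMSO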
Target sequence (P47898 whole entry, looked up): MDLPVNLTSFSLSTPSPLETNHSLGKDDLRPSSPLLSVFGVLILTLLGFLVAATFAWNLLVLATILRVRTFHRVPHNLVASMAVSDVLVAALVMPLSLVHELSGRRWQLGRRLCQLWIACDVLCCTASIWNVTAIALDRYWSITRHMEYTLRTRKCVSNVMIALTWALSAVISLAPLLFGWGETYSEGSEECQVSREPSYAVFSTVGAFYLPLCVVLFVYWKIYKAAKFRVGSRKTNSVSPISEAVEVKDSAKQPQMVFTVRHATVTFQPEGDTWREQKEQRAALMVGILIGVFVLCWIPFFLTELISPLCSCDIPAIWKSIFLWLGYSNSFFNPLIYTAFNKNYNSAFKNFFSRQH
OPRM1-OPRD1 ag – OPRM1-OPRD1 heterodimerization agonism | cells, luminescence | P35372+P41143 | activation, % at 9.3 µM | actives 0.3% (n = 340,000); in the data active = activation above about 18%;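 also: 0% = vehicle-treated cells and 100% = reference agonist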
HTR5A ag ctr – activates human HTR5A in OPRM1-OPRD1 agonist counter-screen; P47898; HTR5A agonist assay, luminescence, cell-based; activation, % at 9.3 µM; actives 0.61% (n = 340,000); in the data active = activation mostly above about 9.5%, no sharp cut-off; inactive = mostly below about 7.6%;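 also: 0% = cells with vehicle only and 100% = reference agonist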
Active calls of the source: *.

SMILES	MOR-DOR inv ag	HTR5A inv ag	OPRM1-OPRD1 ag	HTR5A ag ctr
OCCc1ccc(O)cc1	18.3	-36.7	-3.4	10.3
COc1ccc(N=CC2=C(O)CC(c3ccccc3)CC2=O)c(OC)c1 (stereo not given)	13.1	-5.8	-2.5	-2.3
C(=C1c2ccccc2-c2ccccc21)c1ccncc1	1.1	-34.6	-0.2	8.9*
O=S(=O)(NCC1CCCO1)c1ccc(Cl)cc1 (stereo not given)	17.1	7.4	-3.5	-2.2
C=CCNC(=O)c1onc(CSc2ccccc2)c1C(=O)NCC=C	-0.2	17.3	0.0	-2.3
O=C(CC1CCOCC1)Nc1ccc(Cl)c(Cl)c1	6.8	-5.7	-1.3	2.0
COc1ccccc1-n1c(=S)[nH]c2c(sc(=S)n2-c2ccccc2)c1=O	-1.4	6.3	0.3	-2.5
CN(CC(=O)Nc1cccc(F)c1)C(=O)CNC(=O)Cc1cccc2ccccc12	14.7	8.6	-2.8	-3.5
O=C(Nc1ccc(-c2nc3ccccc3[nH]2)cc1)c1ccc2c(c1)OCO2	-46.8	8.6	10.2	12.7*
Cc1ccc(C(=O)NCCSC2CCCCC2)cc1S(=O)(=O)Nc1ccccc1	-6.6	-14.4	1.2	1.4
Cc1cnc(NS(=O)(=O)c2ccccc2)c(C)n1	7.9	-11.4	-1.7	2.9
CC(=NNS(=O)(=O)c1ccc([N+](=O)[O-])cc1)c1ccc(C)cc1	0.2	-43.8	0.0	11.2*
CCCS(=O)(=O)N1CCCC(C(=O)NCCCOC(C)C)C1 (stereo not given)	15.0	2.9	-2.5	4.9
C/C(=N/NS(=O)(=O)c1ccc(C)c(C)c1)c1c[nH]c2ccccc12	13.2	5.2	-4.0	2.5
CCC(=O)NCCn1c(C)cc2ccccc21	-1.1	-17.0	0.2	5.6
O=C(O)CC(Cc1ccc(Cl)cc1)C(=O)Nc1ccccc1 (stereo not given)	7.1	-38.4	-1.4	10.1*
COc1ccc(F)cc1CN1CCN(C(=O)CCC(=O)Nc2nnc(C3CCCCC3)s2)CC1	7.0	9.2	-1.3	4.1
Cc1ccc(-c2csc(Cc3nc(-c4cc5ccccc5oc4=O)cs3)n2)cc1	-18.1	2.5	3.0	-1.1
CC1(c2ccc3noc(-c4cccc(F)c4)c3c2)OCCO1	-60.6	-26.2	12.8	10.6*
COc1ccccc1N(CC(=O)Nc1ccc(Br)cc1F)S(=O)(=O)c1cccs1	12.5	-10.1	-2.0	3.7
CC1Oc2ccccc2N(CC(=O)Nc2ccc(F)cc2)C1=O (stereo not given)	12.6	-40.3	-2.7	10.9*
CCN(CC)CC(=O)Nc1sc2c(c1C(=O)c1ccccc1OC)CCC2	-16.3	-28.6	3.5	11.2*
O=C1OC(N2CCN(C(=O)c3ccco3)CC2)c2ccccc21 (stereo not given)	13.0	-14.9	-2.2	9.9*
CC(=O)Nc1sc(N/N=C/c2ccccc2)nc1-c1ccc(C)cc1	-2.6	3.9	0.5	12.7*
CC(C)(C)NC(=O)CSCc1c(Cl)cccc1Cl	6.2	12.2	-0.9	-0.7
SMILES	MOR-DOR inv ag	HTR5A inv ag	OPRM1-OPRD1 ag	HTR5A ag ctr
Cc1ccc2c(c1)C(c1ccc(O)cc1)(c1ccc(O)cc1)C(=O)N2C	7.3	-28.2	-1.5	10.4*
CCCOc1ccccc1-c1nc2c([nH]1)c(=O)[nH]c(=O)n2C	2.1	-3.3	-0.5	13.2*
C/C(=N/Nc1ccc([N+](=O)[O-])cc1)c1c[nH]c2ccccc12	14.3	29.9*	-2.9	-7.9
CCCNC(=O)C(Cc1ccccc1)NC(=O)c1ccccc1 (stereo not given)	10.7	4.0	-2.3	-2.7
C/C(=N/NS(=O)(=O)c1ccc(F)cc1)c1ccncc1	-2.3	-8.1	0.4	11.3*
CN1CCN(S(=O)(=O)c2ccc(Br)c3ccccc23)CC1	4.8	-41.0	-1.0	10.9*
CCn1c(C)nc2cc(C(=O)NN=C(C)c3ccc(C#N)cc3)ccc21	9.1	-51.5	-1.9	13.1*
CCN(CC)S(=O)(=O)c1cc(NC(=O)CN2CCN(c3ccccn3)CC2)ccc1C	10.6	1.2	-2.1	6.1
O=C(c1cccc(Cl)c1)N(Cc1cccs1)C1CCS(=O)(=O)C1 (stereo not given)	-12.2	8.0	2.1	-2.7
Cc1ccc2nc(Cl)c(/C=N/Nc3ccc(C(=O)O)cc3)cc2c1	-1.7	-0.2	0.3	4.8
